The results in this text go back to PubChem BioAssay.

Test [1] relates to Plasmodium falciparum Sir2 (PF13_0152, Sir2A). Put plainly: pfSir2 binders on small-molecule microarrays, primary screen, biochemical, small-molecule microarray, 635 nm fluorescence (AID 1098).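 Further: score merges spot fluorescence intensity with its signal-to-noise ratio.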 The settings on record: small-molecule microarray binding, fluorescence 635 nm; higher = more signal.
Test [2] can be described thus: small-molecule microarray binders of probe aDKK1, primary screen, biochemical, biotinylated probe, 635/667 nm fluorescence (AID 1099).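 Further: score merges 667nm spot fluorescence with signal to noise across triplicate slides.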 The note with it: higher = more signal.
Test [3] is described as follows: small-molecule microarray binders of probe aCHRDL2, primary screen, biochemical, biotinylated probe, 635/667 nm fluorescence (AID 1100). The settings on record: higher = more signal.
The nature of test [4]: splicing luciferase reporter signal modulators, primary screen, spliceosome inhibition project, cell-based, HEK293, splice +/- reporter (AID 1101).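 Further: HEK293 cells carrying a splicing-competent luciferase reporter gene; test concentration not given here.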 The settings on record: luminescence, 24 h, higher = more signal, called active from +8 up or from −8 down. On the technique in general: In a reporter assay the amount or activity of a reporter protein is the signal.
The target in test [5] is Fibroblast growth factor 10 (Homo sapiens) (UniProt O15520). Put plainly: FGF10 binders on small-molecule microarrays, primary screen, biochemical, small-molecule microarray, 635 nm fluorescence (AID 1102). The settings on record: FGF10 binding, fluorescence 635 nm, higher = more signal.
The subject of test [6] is glycogen synthase kinase-3 (GSK3A per assay name; protocol says GSK3B). Put plainly: GSK3 binders on small-molecule microarrays, primary screen, biochemical, small-molecule microarray, 635 nm fluorescence, GSK3A (AID 1103). Further: the record names both GSK3A and GSK3B. The settings on record: small-molecule microarray binding, fluorescence 635 nm; higher = more signal.
Test [7] concerns the target Epidermal growth factor receptor (Homo sapiens) (UniProt P00533). Put plainly: EGFR binders on small-molecule microarrays, primary screen, biochemical, small-molecule microarray, 635 nm fluorescence (AID 1104).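 Further: score merges 667 nm emission intensity with spot signal to noise over triplicate slides.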 The note with it: EGFR binding, higher = more signal.
Test [8] has as its target Follistatin-related protein 3 (Homo sapiens) (UniProt O95633). Briefly: FSTL3 binders on small-molecule microarrays, primary screen, biochemical, small-molecule microarray, 635 nm fluorescence (AID 1105).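 Further: score merges emission near 667 nm and signal to noise per printed spot across three slides.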 The settings on record: FSTL3 binding, higher = more signal.
Test [9] has as its target Dickkopf-related protein 1 (Homo sapiens) (UniProt O94907). Briefly: DKK1 binders on small-molecule microarrays, primary screen, biochemical, small-molecule microarray, 635 nm fluorescence scan (AID 1106).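 Further: score merges emission near 667 nm with signal to noise over three replicate slides.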 The settings on record: DKK1 binding, higher = more signal.
Test [10] deals with Inhibin beta A chain (activin A). Briefly: INHBA (activin A) binders on microarrays, primary screen, biochemical, small-molecule microarray, 635 nm fluorescence scan (AID 1107).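 Further: mouse activin A protein probed at 4.33 µg/mL on printed slides; score merges bound-protein fluorescence near 667 nm with spot signal-to-noise.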 The settings on record: small-molecule microarray binding, higher = more signal.
In test [11] the test system is Human papillomavirus type 1a protein E7 (residues 44-93). Put plainly: HPV1a E7 fragment binders on microarrays, primary screen, biochemical, small-molecule microarray, residues 44-93, 635 nm fluorescence (AID 1108).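 Further: E7 fragment applied at 1 µg/mL in TBST for 1 h at 4 C; score combines spot fluorescence with its signal to noise ratio.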 The note with it: small-molecule microarray binding, fluorescence 635 nm; higher = more signal.
Test [12] is described as follows: modulators of HCV replicon luciferase signal, primary screen, HCV replication inhibitor project, Huh7 cells, luciferase reporter (AID 1109).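 Further: huh7 hepatoma cells harbouring a luciferase neomycin HCV replicon reporter; luciferase luminescence as measure of HCV replicon replication; test concentration not given here.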 The note with it: 48 h, higher = more signal. For orientation: Replicon systems follow genome replication, usually without infectious particles.
Test [13] deals with Left-right determination factor 2 (Homo sapiens) (UniProt O00292). Briefly: LEFTY2 binders on small-molecule microarrays, primary screen, biochemical, small-molecule microarray, 635 nm fluorescence scan (AID 1110). The settings on record: LEFTY2 binding, higher = more signal.
For test [14], the target named is Calmodulin-1 (Homo sapiens) (UniProt P0DP23). Put plainly: CALM1 binders on microarrays, EGTA buffer, profiling panel, biochemical, small-molecule microarray, Cy5-labelled CALM1 (AID 1111).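 Further: labelled calmodulin applied in Tris saline Tween buffer holding calcium plus EGTA and DTT.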 The note with it: Cy5-CALM1 binding fluorescence, higher = more signal.
The target is the same in test [15]. Briefly: calcium-bound CALM1 binders on microarrays, profiling panel, artefact control for SMM control-protein annotation, biochemical, small-molecule microarray, Cy5-labelled CALM1, plus calcium (AID 1112).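 Further: score merges spot fluorescence with signal to noise from triplicate slides.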 The settings on record: Cy5-CALM1 binding fluorescence, higher = more signal.
The nature of test [16]: small-molecule microarray binders of probe aWnt5a, primary screen, biochemical, biotinylated probe, 635/667 nm fluorescence (AID 1113).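 Further: score merges 667 nm fluorescence intensity with signal-to-noise per printed feature.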 The note with it: higher = more signal.
Test [17] in a line: small-molecule microarray binders of probe aShh, primary screen, biochemical, biotinylated probe, 635/667 nm fluorescence (AID 1114).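 Further: probe is biotin-labelled aShh protein from a stem cell growth factor screen; measures binding of labelled protein to compounds printed on the slide; score merges feature fluorescence at 667 nm with signal-to-noise.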 The note with it: higher = more signal.
Test [18] in a line: small-molecule microarray binders of probe aNog, primary screen, biochemical, biotinylated probe, 635/667 nm fluorescence (AID 1115).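 Further: probe is biotinylated aNog protein used at 0.15 µg/mL for 1 h at 4 C; z-score combines 667 nm fluorescence of each spot with its signal to noise.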 The note with it: higher = more signal.
Test [19] has as its target Torsin-1A-interacting protein 1 (Homo sapiens) (UniProt Q5JTV8). Put plainly: LAP1 binders from COS7 cell lysate, primary screen, small-molecule microarray, 635/667 nm fluorescence (AID 1116). The note with it: COS7-hLAP1 lysate binding, 635 nm fluorescence, higher = more signal.
Test [20] addresses Alpha-bungarotoxin (Bungarus multicinctus) (UniProt P60615). Briefly: alpha-bungarotoxin binders on microarray, profiling panel, artefact control for SMM control protein annotation, biochemical, small-molecule microarray, Alexa647 label, 635/667 nm fluorescence (AID 1117). The settings on record: alpha-BTX-A647 binding fluorescence, higher = more signal.

The structures appear in SMILES notation. The source made the active and inactive calls.

Sequence of Follistatin-related protein 3 (Homo sapiens) (O95633 whole entry, looked up): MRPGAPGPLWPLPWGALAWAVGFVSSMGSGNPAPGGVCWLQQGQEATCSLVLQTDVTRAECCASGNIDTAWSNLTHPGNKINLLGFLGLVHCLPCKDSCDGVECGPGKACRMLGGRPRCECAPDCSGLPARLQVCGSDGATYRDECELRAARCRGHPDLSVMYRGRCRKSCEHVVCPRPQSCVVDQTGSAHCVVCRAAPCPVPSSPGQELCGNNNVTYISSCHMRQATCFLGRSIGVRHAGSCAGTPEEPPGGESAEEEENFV
Sequence of Alpha-bungarotoxin (Bungarus multicinctus) (P60615 whole entry, looked up): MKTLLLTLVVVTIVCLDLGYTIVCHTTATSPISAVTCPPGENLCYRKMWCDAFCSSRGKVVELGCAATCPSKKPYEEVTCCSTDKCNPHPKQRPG
Sequence of Epidermal growth factor receptor (Homo sapiens) (P00533 whole entry, looked up): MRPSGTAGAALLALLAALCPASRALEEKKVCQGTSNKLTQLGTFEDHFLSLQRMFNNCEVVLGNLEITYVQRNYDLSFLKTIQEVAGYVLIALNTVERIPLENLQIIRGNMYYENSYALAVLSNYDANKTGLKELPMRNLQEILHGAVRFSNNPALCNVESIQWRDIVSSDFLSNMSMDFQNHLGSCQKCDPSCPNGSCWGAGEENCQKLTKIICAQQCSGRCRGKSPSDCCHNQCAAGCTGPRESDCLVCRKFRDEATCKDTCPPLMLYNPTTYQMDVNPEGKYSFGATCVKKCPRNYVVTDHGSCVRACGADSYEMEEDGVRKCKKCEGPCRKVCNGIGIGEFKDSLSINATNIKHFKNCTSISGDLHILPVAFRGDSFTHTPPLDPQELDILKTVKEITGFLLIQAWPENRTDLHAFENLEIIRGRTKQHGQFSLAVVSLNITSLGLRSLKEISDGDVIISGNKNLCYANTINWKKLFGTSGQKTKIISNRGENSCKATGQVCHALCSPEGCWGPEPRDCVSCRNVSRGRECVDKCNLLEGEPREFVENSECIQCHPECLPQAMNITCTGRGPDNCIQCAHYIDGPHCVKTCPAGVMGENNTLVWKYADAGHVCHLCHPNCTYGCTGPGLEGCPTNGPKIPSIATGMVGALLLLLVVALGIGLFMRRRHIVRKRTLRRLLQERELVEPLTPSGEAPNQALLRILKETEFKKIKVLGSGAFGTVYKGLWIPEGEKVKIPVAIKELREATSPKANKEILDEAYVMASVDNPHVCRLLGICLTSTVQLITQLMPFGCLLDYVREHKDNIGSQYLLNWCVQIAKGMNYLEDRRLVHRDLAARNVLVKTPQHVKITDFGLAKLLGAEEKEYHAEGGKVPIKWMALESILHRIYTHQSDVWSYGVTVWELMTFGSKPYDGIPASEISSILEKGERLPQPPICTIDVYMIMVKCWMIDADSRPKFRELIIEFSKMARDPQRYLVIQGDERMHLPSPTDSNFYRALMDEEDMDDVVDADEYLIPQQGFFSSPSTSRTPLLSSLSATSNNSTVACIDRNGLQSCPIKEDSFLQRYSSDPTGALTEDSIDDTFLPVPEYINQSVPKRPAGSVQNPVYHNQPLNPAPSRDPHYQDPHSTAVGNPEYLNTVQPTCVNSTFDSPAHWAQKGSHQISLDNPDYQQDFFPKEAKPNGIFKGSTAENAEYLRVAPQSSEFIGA
Sequence of Fibroblast growth factor 10 (Homo sapiens) (O15520 whole entry, looked up): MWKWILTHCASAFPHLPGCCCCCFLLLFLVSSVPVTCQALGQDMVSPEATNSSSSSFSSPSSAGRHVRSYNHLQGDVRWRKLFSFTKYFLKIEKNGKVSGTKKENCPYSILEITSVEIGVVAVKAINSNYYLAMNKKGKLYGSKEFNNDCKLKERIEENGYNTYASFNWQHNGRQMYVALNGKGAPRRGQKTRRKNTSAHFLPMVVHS
Sequence of Torsin-1A-interacting protein 1 (Homo sapiens) (Q5JTV8 whole entry, looked up): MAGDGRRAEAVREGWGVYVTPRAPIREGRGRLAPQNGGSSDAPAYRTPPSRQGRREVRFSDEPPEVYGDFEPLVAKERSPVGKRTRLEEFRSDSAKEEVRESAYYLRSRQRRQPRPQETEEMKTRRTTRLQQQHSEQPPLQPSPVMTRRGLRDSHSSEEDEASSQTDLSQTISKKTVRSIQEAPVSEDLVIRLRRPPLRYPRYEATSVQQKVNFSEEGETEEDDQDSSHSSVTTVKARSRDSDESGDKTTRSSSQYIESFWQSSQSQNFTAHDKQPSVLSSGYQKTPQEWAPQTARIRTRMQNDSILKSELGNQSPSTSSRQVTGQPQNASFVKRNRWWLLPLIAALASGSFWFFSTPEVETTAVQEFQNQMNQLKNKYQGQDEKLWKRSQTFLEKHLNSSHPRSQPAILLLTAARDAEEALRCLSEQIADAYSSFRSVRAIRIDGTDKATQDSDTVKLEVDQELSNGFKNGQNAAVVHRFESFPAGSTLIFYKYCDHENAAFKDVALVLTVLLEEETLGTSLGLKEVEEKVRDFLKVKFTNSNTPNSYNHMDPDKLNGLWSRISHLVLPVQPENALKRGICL
Sequence of Left-right determination factor 2 (Homo sapiens) (O00292 whole entry, looked up): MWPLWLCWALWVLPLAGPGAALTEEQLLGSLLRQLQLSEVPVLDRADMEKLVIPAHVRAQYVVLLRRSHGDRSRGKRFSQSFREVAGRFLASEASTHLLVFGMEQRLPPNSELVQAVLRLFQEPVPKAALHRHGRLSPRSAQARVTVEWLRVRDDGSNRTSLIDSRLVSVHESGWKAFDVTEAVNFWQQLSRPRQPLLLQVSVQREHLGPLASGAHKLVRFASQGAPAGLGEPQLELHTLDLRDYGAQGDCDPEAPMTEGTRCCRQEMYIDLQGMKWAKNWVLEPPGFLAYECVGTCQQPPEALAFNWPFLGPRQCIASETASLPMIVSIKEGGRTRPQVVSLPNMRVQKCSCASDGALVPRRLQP
Sequence of Dickkopf-related protein 1 (Homo sapiens) (O94907 whole entry, looked up): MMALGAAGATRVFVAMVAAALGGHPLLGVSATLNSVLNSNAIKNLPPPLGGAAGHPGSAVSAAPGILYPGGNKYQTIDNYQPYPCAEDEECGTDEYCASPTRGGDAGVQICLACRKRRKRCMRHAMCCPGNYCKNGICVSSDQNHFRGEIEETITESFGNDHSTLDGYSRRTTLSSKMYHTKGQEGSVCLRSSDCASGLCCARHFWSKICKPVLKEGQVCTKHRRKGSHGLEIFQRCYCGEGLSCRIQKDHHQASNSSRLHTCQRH

For the compound `C=CCNC(=O)[C@@H]1[C@H]2C(=O)O[C@H](c3ccccc3)[C@H](c3ccccc3)N2[C@H](c2ccc(OCCO)cc2)[C@@]12C(=O)N(C(=O)OCCOC)c1ccccc12`, the composite z-score in test [1] is 1.2; in test [2] it was -0.144; in test [3], 0.496; in [5] it was 1.28; in test [6] it was 1.08; in test [7], 0.459. Besides, the composite z-score came to 1.03 in test [8]; 0.0392 in test [9]; 0.745 in test [10]; 1.11 in test [11]; 0.47 in [13]; 0.789 in test [14]. For the same compound, the composite z-score in [15] is 0.132; in test [16], -0.096; in [17], 0.0639; in [18] it was -0.103; in [19], 1.58; in test [20], 1.04. The values for the z-score in test [4] and in test [12] were 0.263 (inactive) and -0.945, respectively.
Take `COC(=O)C(CC#Cc1ccc2c(c1)[C@]1(C(=O)N2)[C@H](c2ccccc2OCCO)N2[C@H](c3ccccc3)[C@H](c3ccccc3)OC(=O)[C@H]2[C@@H]1C(=O)N1CCN(c2ncccn2)CC1)C(=O)OC`: the composite z-score was 1.01 in test [1]; -0.216 in [2]; -0.145 in test [3]; 0.683 in test [5]; 1.29 in test [6]; 0.484 in test [7]. The composite z-score in test [8] turned out to be 1.27; in test [9] it was 0.891; in test [10] it was 0.143; in [11], 1.37; in test [13], 0.595; in test [14] it was 0.999. Moreover, the composite z-score in test [15] is -0.154; in test [16], -0.152; in test [17] it was 0.178; in test [18], -0.158; in test [19] it was 0.664; in test [20], 0.876. Moreover, the z-score in test [4] is -0.376 (inactive); in test [12], -2.63.
Regarding `COc1ccc([Si](C)(C)[C@H]2[C@H](CC(=O)N(CCO)Cc3ccccc3)O[C@@]3(C(=O)N(Cc4ccc(N5C(=O)c6cccc7cccc5c67)cc4)c4ccccc43)[C@@H]2C)cc1`, the composite z-score is 0.899 in [1]; 0.0486 in test [2]; 0.0598 in test [3]; 0.994 in test [5]; -0.461 in test [6]; 0.303 in test [7]. Further, the composite z-score worked out at 0.614 in test [8]; 0.541 in [9]; 0.803 in [10]; 1.28 in test [11]; 0.544 in [13]; 0.605 in test [14]. For the same compound, the composite z-score turned out to be 0.103 in [15]; 0.0495 in [16]; 0.19 in test [17]; 0.945 in test [18]; 0.869 in test [19]; 0.753 in [20]. Moreover, the z-score in test [4] is -1.1 (inactive); in test [12] it was -3.78.
On to `C=CCNC(=O)[C@@H]1[C@H]2C(=O)O[C@H](c3ccccc3)[C@H](c3ccccc3)N2[C@H](c2ccc(OCCO)cc2)[C@@]12C(=O)Nc1ccc(C#CC3=CCCCC3)cc12`, for which the composite z-score in test [1] was 1.11; in test [2] it was -0.297; in test [3], -0.299; in test [5], 1.17; in test [6] it was 1.21; in [7] it was 0.39. For the same compound, the composite z-score in [8] is 0.882; in test [9], 0.586; in test [10] it was -0.621; in test [11] it was 0.0834; in test [13], 0.413; in test [14], 1.62. Further, the composite z-score in test [15] was 0.107; in test [16] it was -0.012; in test [17], 0.103; in test [18], 0.843; in test [19], 0.803; in [20], 2.23. The z-score in test [4] was -0.384 (inactive); in test [12], -2.53.
In the case of `COCCOC(=O)N1C(=O)[C@@]2(c3cc(C#CCNC(N)=O)ccc31)[C@H](C(N)=O)[C@H]1C(=O)O[C@H](c3ccccc3)[C@H](c3ccccc3)N1[C@@H]2c1ccc(O)cc1`, the composite z-score in [1] was 0.92; in test [2], 0.554; in [3], 0.614; in test [5], 0.149; in test [6], -0.575; in test [7], -0.278. Also, the composite z-score was -0.239 in [8]; 0.0656 in [9]; 0.676 in test [10]; -0.109 in test [11]; -0.0417 in test [13]; 0.062 in test [14]. In addition, the composite z-score in test [15] was 0.662; in [16], -0.0384; in [17] it was 0.288; in test [18], -0.0245; in [19] it was 0.0743; in test [20] it was -0.285. Also, the z-score in [4] is 0.359 (inactive); in [12], 0.494.
